Here are results for 21 molecules from PubChem BioAssay (NCATS).

Where “and” joins values, the source holds several entries; their conditions need not be identical. Equal entries are not always repeated. Inconclusive results are not listed. Calls of active or inactive are those of the source. Calls follow the shape of the full dose curve.

One experiment in a line: qHTS Assay for Lipid Storage Modulators (AID 1519). As to activity change, negative = inhibition: % is scaled to controls: 0 for no effect and ±100 for the full control effect. As to conditions: Drosophila S3 cells, BODIPY lipid droplet/cell ratio, laser cytometry; at 25.7 µM (top of the series); cells loaded with oleic acid. The method, boiled down:
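Cells seeded at 5,000 per well were treated with compounds over a concentration series and loaded with oleic acid (400 uM, as added). Lipid droplet fluorescence (488 nm excitation, 500-530 nm channel) was read by laser-scanning cytometry and normalized to 20 uM Triacsin C.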
(In general: Quantitative high-throughput screening tests each substance at several concentrations.)
With `CC(C)(C)C(=O)OCOC(=O)[C@@H]1N2C(=O)[C@@H](N=CN3CCCCCC3)[C@H]2SC1(C)C`, the activity change, negative = inhibition was -0.208% (inactive).
On the same count and under the same terms, next, `Cc1cc(C(=O)NNCc2ccccc2)no1`: -1.95% (inactive); `CCN(CC)Cc1cc(Nc2ccnc3cc(Cl)ccc23)ccc1O`: -2.24% (inactive).
Turning to `CC1(C)S[C@@H]2[C@H](NC(=O)[C@@H](NC(=O)N3CCNC3=O)c3ccccc3)C(=O)N2[C@H]1C(=O)O`, the activity change, negative = inhibition is -1.89% (inactive).
Still for that read-out and setting: next, `Cc1c(C)c2c(c(C)c1O)CC[C@@](C)(CCC[C@@H](C)CCC[C@@H](C)CCCC(C)C)O2`: -2.72% (inactive).
Still for that read-out and setting: under `CC1(C)S[C@@H]2[C@H](NC(=O)Cc3ccccc3)C(=O)N2[C@H]1C(=O)O` stands -1.47% (inactive); under `CC[N+](C)(C)Cc1ccccc1Br`, -0.125% (inactive).

Still in this experiment, the particulars now being: Drosophila S3 cells, BODIPY lipid droplet/cell ratio, laser cytometry; at 57.5 µM (top of the series); cells loaded with oleic acid.
For the molecule `O=C(O)CN(CCN(CC(=O)O)CC(=O)O)CC(=O)O`, the activity change, negative = inhibition was 6.6% (inactive).
Still for that read-out and setting: under `C=CCSSSCC=C` stands 6.54% (inactive).
Still for that read-out and setting: next, `CCC(=O)NCCC1CCc2ccc3c(c21)CCO3` (centres undefined): 11.3% (inactive); `NC(=O)c1ncn(C2OC(CO)C(O)C2O)n1` (centres undefined): 2.97% (inactive); `CN1Cc2c(N)cccc2C(c2ccccc2)C1` (centres undefined): 0.643% (inactive).
Still for that read-out and setting: next, `CCCC(=O)Nc1ncnc2c1ncn2C1OC2COP(=O)(O)OC2C1OC(=O)CCC` (centres undefined): 10.5% (inactive).
Turning to `Cc1cn([C@H]2C[C@H](O)[C@@H](CO)O2)c(=O)[nH]c1=O`, the activity change, negative = inhibition is -2.02% (inactive).
On the same count and under the same terms, under `CC[N+](C)(C)Cc1ccccc1Br` stands 0.506% (inactive).
For the molecule `CCCC(=O)Nc1ncnc2c1ncn2[C@@H]1O[C@@H]2COP(=O)(O)O[C@H]2[C@H]1OC(=O)CCC`, the activity change, negative = inhibition was 1.77% (inactive).
Take `Oc1cc(O)c2c(c1)OC(c1ccc(O)c(O)c1)C(O)C2` (centres undefined): the activity change, negative = inhibition is 7.06% (inactive).
Still for that read-out and setting: under `O=c1ccn([C@@H]2O[C@H](CO)[C@@H](O)[C@H]2O)c(=O)[nH]1` stands 1.01% (inactive).
Still for that read-out and setting: next, `CC1=C(/C=C/C(C)=C/C=C/C(C)=C/C=C/C=C(C)/C=C/C=C(C)/C=C/C2=C(C)C(=O)CCC2(C)C)C(C)(C)CCC1=O`: 5.18% (inactive).
On the same count and under the same terms, next, `C[C@@H]1CCC2[C@@H](C)[C@@H](O)O[C@@H]3O[C@@]4(C)CC[C@@H]1[C@@]23OO4` (some centres undefined): -0.729% (inactive).
`Cc1c(C)c2c(c(C)c1O)CC[C@@](C)(CCC[C@H](C)CCC[C@H](C)CCCC(C)C)O2`: the activity change, negative = inhibition was 0.911% (inactive).
The same measure, in the same setting: under `OCc1ccccc1O[C@@H]1O[C@H](CO)[C@@H](O)[C@H](O)[C@H]1O` stands -1.43% (inactive).

Staying with this experiment, now noted: Drosophila S3 cells, BODIPY lipid droplet/cell ratio, laser cytometry; measured here: cell count channel max response; cells loaded with oleic acid.
Consider `O=C(O)CN(CCN(CC(=O)O)CC(=O)O)CC(=O)O`, for which the max response was -1.95%.
Turning to `C=CCSSSCC=C`, the max response was -4.64%.
Same read-out and setting: under `CCC(=O)NCCC1CCc2ccc3c(c21)CCO3` (centres undefined) stands 9.34%; under `CC(C)(C)C(=O)OCOC(=O)[C@@H]1N2C(=O)[C@@H](N=CN3CCCCCC3)[C@H]2SC1(C)C`, -9.59%; under `NC(=O)c1ncn(C2OC(CO)C(O)C2O)n1` (centres undefined), 6.51%.
Regarding `Cc1cc(C(=O)NNCc2ccccc2)no1`, the max response was -16.5%.
As to `CCN(CC)Cc1cc(Nc2ccnc3cc(Cl)ccc23)ccc1O`, the max response is -18.5%.
In the case of `CC1(C)S[C@@H]2[C@H](NC(=O)[C@@H](NC(=O)N3CCNC3=O)c3ccccc3)C(=O)N2[C@H]1C(=O)O`, the max response was -12.9%.
In the case of `CN1Cc2c(N)cccc2C(c2ccccc2)C1` (centres undefined), the max response is 11.3%.
On the same count and under the same terms, under `Cc1c(C)c2c(c(C)c1O)CC[C@@](C)(CCC[C@@H](C)CCC[C@@H](C)CCCC(C)C)O2` stands 2.07%; under `CC1(C)S[C@@H]2[C@H](NC(=O)Cc3ccccc3)C(=O)N2[C@H]1C(=O)O`, 2.65%; under `CCCC(=O)Nc1ncnc2c1ncn2C1OC2COP(=O)(O)OC2C1OC(=O)CCC` (centres undefined), 15.6%.
Take `Cc1cn([C@H]2C[C@H](O)[C@@H](CO)O2)c(=O)[nH]c1=O`: the max response is -24%.
Regarding `CC[N+](C)(C)Cc1ccccc1Br`, the max response is 1.39% and 57.6%.
As for `CCCC(=O)Nc1ncnc2c1ncn2[C@@H]1O[C@@H]2COP(=O)(O)O[C@H]2[C@H]1OC(=O)CCC`, the max response is -7.18%.
Take `Oc1cc(O)c2c(c1)OC(c1ccc(O)c(O)c1)C(O)C2` (centres undefined): the max response came out at 2.83%.
Same read-out and setting: under `O=c1ccn([C@@H]2O[C@H](CO)[C@@H](O)[C@H]2O)c(=O)[nH]1` stands -6.37%; under `CC1=C(/C=C/C(C)=C/C=C/C(C)=C/C=C/C=C(C)/C=C/C=C(C)/C=C/C2=C(C)C(=O)CCC2(C)C)C(C)(C)CCC1=O`, 20.9%; under `C[C@@H]1CCC2[C@@H](C)[C@@H](O)O[C@@H]3O[C@@]4(C)CC[C@@H]1[C@@]23OO4` (some centres undefined), 14.2%.
Same read-out and setting: next, `Cc1c(C)c2c(c(C)c1O)CC[C@@](C)(CCC[C@H](C)CCC[C@H](C)CCCC(C)C)O2`: -14.2%.
Still for that read-out and setting: under `OCc1ccccc1O[C@@H]1O[C@H](CO)[C@@H](O)[C@H](O)[C@H]1O` stands -14.9%.

The experiment is the same for the next values; noted with them: Drosophila S3 cells, BODIPY lipid droplet/cell ratio, laser cytometry; measured here: lipid channel max response; cells loaded with oleic acid.
In the case of `O=C(O)CN(CCN(CC(=O)O)CC(=O)O)CC(=O)O`, the max response was determined as 6.6%.
The same measure, in the same setting: under `C=CCSSSCC=C` stands 3.63%; under `CCC(=O)NCCC1CCc2ccc3c(c21)CCO3` (centres undefined), 23.8%.
The same measure, in the same setting: under `CC(C)(C)C(=O)OCOC(=O)[C@@H]1N2C(=O)[C@@H](N=CN3CCCCCC3)[C@H]2SC1(C)C` stands -6.96%; under `NC(=O)c1ncn(C2OC(CO)C(O)C2O)n1` (centres undefined), 12.6%.
Take `Cc1cc(C(=O)NNCc2ccccc2)no1`: the max response is -16.7%.
Still for that read-out and setting: under `CCN(CC)Cc1cc(Nc2ccnc3cc(Cl)ccc23)ccc1O` stands -20.7%.
Regarding `CC1(C)S[C@@H]2[C@H](NC(=O)[C@@H](NC(=O)N3CCNC3=O)c3ccccc3)C(=O)N2[C@H]1C(=O)O`, the max response is -11.6%.
With `CN1Cc2c(N)cccc2C(c2ccccc2)C1` (centres undefined), the max response turned out to be 9.26%.
Consider `Cc1c(C)c2c(c(C)c1O)CC[C@@](C)(CCC[C@@H](C)CCC[C@@H](C)CCCC(C)C)O2`, for which the max response was -0.999%.
In the case of `CC1(C)S[C@@H]2[C@H](NC(=O)Cc3ccccc3)C(=O)N2[C@H]1C(=O)O`, the max response came out at 2.53%.
Turning to `CCCC(=O)Nc1ncnc2c1ncn2C1OC2COP(=O)(O)OC2C1OC(=O)CCC` (centres undefined), the max response came to 29.9%.
Same read-out and setting: next, `Cc1cn([C@H]2C[C@H](O)[C@@H](CO)O2)c(=O)[nH]c1=O`: -24.4%; `CC[N+](C)(C)Cc1ccccc1Br`: 2.06% and 57.4%; `CCCC(=O)Nc1ncnc2c1ncn2[C@@H]1O[C@@H]2COP(=O)(O)O[C@H]2[C@H]1OC(=O)CCC`: -6.01%.
Regarding `Oc1cc(O)c2c(c1)OC(c1ccc(O)c(O)c1)C(O)C2` (centres undefined), the max response is 12.7%.
Same read-out and setting: under `O=c1ccn([C@@H]2O[C@H](CO)[C@@H](O)[C@H]2O)c(=O)[nH]1` stands -5.71%.
The same measure, in the same setting: next, `CC1=C(/C=C/C(C)=C/C=C/C(C)=C/C=C/C=C(C)/C=C/C=C(C)/C=C/C2=C(C)C(=O)CCC2(C)C)C(C)(C)CCC1=O`: 28.3%.
The same measure, in the same setting: under `C[C@@H]1CCC2[C@@H](C)[C@@H](O)O[C@@H]3O[C@@]4(C)CC[C@@H]1[C@@]23OO4` (some centres undefined) stands 15.2%.
Turning to `Cc1c(C)c2c(c(C)c1O)CC[C@@](C)(CCC[C@H](C)CCC[C@H](C)CCCC(C)C)O2`, the max response is -14.3%.
The same measure, in the same setting: under `OCc1ccccc1O[C@@H]1O[C@H](CO)[C@@H](O)[C@H](O)[C@H]1O` stands -16.3%.
